Laboratory results: PubChem BioAssay AID588477 (NMMLSC, 2011)
Calls of active or inactive are those of the source.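 How the source made its calls: active means valid curve fit with half-effect dose at most 10 µM and total binding change across doses of 30 points or more; inactive means the rest.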

Each molecule was assayed on Rac wt (assay: small GTPase nucleotide-binding inhibition, multiplex panel – biochemical, round 1 SAR, Mg buffer, multiplex flow cytometry, selectivity assay for Cdc42 probe extension project, SAR follow-up (AID 588477)). Conditions: GST-GTPase beads, Bodipy-GTP binding; series mostly up to 100 µM.

outcome, inactive:
O=C(C#Cc1ccccc1)c1cccc([N+](=O)[O-])c1, COc1ccc(C2CC(c3ccccc3)=NN2c2ccc(S(N)(=O)=O)cc2)cc1 (stereo not drawn), NS(=O)(=O)c1ccc(N2N=C(c3ccccc3)CC2c2ccccc2)cc1 (stereo not drawn)
